Measurements from PubChem BioAssay.
Values without a mark were called inactive. Calls of active or inactive are those of the source. Unless noted, no stated cut-off is given here; in the data, active means inhibition above about 42%; inactive means the rest.

Experiments:
[1] = StAR promoter reporter inhibitors, counter-screen for LRH-1 inverse agonist project, cell-based, luminescence, high throughput (AID 651611; in the data active means inhibition above about 28%); settings: StAR promoter luciferase reporter counterscreen, at 3.6 µM, stronger effect = higher value
[2] = target: Nuclear receptor subfamily 5 group A member 2 (Homo sapiens) (UniProt O00482); test: NR5A2 activity suppression in reporter cells – cell-based, luminescence, confirmation (AID 651613); settings: cell-based LRH-1 luciferase reporter, inverse agonism; at 3.6 µM; stronger effect = higher value;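 further: HEK293T cells co-transfected with LRH-1 and StAR promoter luciferase reporter; 0% = vehicle wells and 100% = parental cells lacking receptor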
[3] = target: Steroidogenic factor 1 (Homo sapiens) (UniProt Q13285); test: inverse agonism at SF1 nuclear receptor – cell-based, luminescence, high throughput, counter-screen for LRH-1 inverse agonist project (AID 651614; in the data active means inhibition above about 44%;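 further: cells cotransfected with StAR promoter reporter and SF1 expression vector; 0% = vehicle on cells with receptor and 100% = vehicle on cells lacking receptor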); settings: cell-based SF1 luciferase reporter, at 3.6 µM, stronger effect = higher value
[4] = compounds suppressing VP16-driven luciferase signal – cell-based, luminescence, high throughput, counter-screen for LRH-1 inverse agonist project (AID 651615; in the data active means inhibition above about 33%); settings: Gal4-VP16 luciferase reporter cells, at 3.6 µM, stronger effect = higher value

Chain of Steroidogenic factor 1 (Homo sapiens) (Q13285 whole entry, looked up, the tested form may be a part): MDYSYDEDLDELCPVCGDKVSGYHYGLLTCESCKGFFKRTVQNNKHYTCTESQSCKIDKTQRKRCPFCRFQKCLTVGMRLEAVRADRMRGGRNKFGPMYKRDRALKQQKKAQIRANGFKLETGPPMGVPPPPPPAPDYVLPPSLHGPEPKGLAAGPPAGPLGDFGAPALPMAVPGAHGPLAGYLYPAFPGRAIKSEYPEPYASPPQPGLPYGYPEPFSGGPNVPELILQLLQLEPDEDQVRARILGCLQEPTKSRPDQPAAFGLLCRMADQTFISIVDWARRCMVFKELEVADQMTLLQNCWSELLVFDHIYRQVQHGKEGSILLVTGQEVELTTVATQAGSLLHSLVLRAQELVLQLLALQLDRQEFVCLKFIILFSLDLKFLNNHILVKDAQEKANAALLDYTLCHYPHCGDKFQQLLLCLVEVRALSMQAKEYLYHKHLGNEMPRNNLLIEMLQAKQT
Chain of Nuclear receptor subfamily 5 group A member 2 (Homo sapiens) (O00482 whole entry, looked up): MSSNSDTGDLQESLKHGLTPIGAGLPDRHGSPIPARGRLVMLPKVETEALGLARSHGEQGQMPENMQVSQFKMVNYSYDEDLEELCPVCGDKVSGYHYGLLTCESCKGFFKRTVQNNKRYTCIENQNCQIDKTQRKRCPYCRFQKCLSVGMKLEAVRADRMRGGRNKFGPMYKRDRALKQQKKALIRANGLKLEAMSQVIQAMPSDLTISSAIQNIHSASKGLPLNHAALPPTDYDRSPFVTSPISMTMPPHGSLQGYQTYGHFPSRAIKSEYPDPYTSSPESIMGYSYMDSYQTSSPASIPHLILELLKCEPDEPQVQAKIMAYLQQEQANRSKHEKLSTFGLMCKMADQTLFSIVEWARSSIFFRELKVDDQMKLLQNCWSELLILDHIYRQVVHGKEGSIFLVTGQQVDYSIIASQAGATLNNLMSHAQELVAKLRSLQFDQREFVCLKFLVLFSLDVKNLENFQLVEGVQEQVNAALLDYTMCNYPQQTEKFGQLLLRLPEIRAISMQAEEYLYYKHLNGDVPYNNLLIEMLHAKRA

SMILES	inhibition [1]	inhibition [2]	inhibition [3]	inhibition [4]
C=CC(=O)Nc1cccc(Oc2ncnc3[nH]cc(-c4cnc5ccccc5c4)c23)c1	27.3%	67.9% (active)	65.6% (active)	18.2%
Cc1cc2nc(C3CCCCC3)c(Cc3ccsc3)n2c(C)c1Br	4.75%	36.2%	37.7%	22.4%
COc1cc(CNc2ccc(CNc3ncn[nH]3)cc2)ccc1OCC(=O)NC(C)(C)C	-5.1%	14.1%	-3.26%	15.7%
O=C(CN1CCN(c2ncccn2)CC1)N1CCCc2c1c(=O)oc1ccc(O)cc21	13%	62.6% (active)	53.6% (active)	-33.2%
CCCn1c(NC(=O)c2ccc([N+](=O)[O-])o2)nc2ccccc21	18.9%	51.3% (active)	21.2%	-2.27%
CC[C@H](CO)Nc1nc(Nc2cccc(Cl)c2)c2ncn(C(C)C)c2n1	26%	49.3% (active)	38.4%	35.9% (active)
COc1ccc(CCNC(=O)c2cc(-c3ccco3)on2)cc1OC	-181%	43.8% (active)	50.5% (active)	-5.34%
CCOC(=O)N1CCc2cc(OC)c(OC)c3c2c1cc1cc(OC)c(OC)cc13	60.1% (active)	70.3% (active)	67.3% (active)	-28.7%
Cc1ccc(-n2c(SCC(=O)NCc3ccco3)nc3sc4c(c3c2=O)CC(C)(C)SC4)cc1	17.6%	56.1% (active)	44.8% (active)	6.61%
O=C(C1=C[C@@H](C2CCCCC2)C[C@@H](OCc2ccc(CO)cc2)O1)N1CCN(Cc2ccc3c(c2)OCO3)CC1	12%	46.2% (active)	40.6%	4.7%
CCOc1ccc(NC(=O)CN2C(=O)NC(C)(c3ccc(OC(F)F)cc3)C2=O)cc1 (stereo not drawn)	18.8%	62.6% (active)	59.2% (active)	-30.5%
COc1ccc(NC(=O)COC(=O)c2cc(S(=O)(=O)N3CCCC3)ccc2O)cc1	4.86%	52% (active)	46.3% (active)	0.43%
COc1cc(CSc2nnnn2-c2ccc(C)cc2)cc(OC)c1OC	24.4%	53.3% (active)	61.1% (active)	44.8% (active)
CCc1cc(=O)oc2c(C)c(OCC(=O)NCCCN3CCCC3=O)ccc12	8.43%	52.1% (active)	48.4% (active)	-11.3%
Cc1ccc(C(=O)Nc2sc3c(c2C(=O)O)CCCCC3)o1	12.2%	34.3%	69.9% (active)	45.4% (active)
NC(=O)COc1ccc2c3c(c(=O)oc2c1)CCCCC3	-1.98%	40.5%	41.6%	0.54%
O=C(CCl)NCc1cc(-c2ccc(Cl)cc2)no1	43.5% (active)	70.7% (active)	72.3% (active)	-3.6%
CN(C)c1ccc(NC(=O)CSc2nnc(-c3ccco3)c(-c3ccco3)n2)cc1	14.1%	54.9% (active)	47.8% (active)	-2.61%
Cc1cccc(-c2cc(NCCc3cccnc3)n3nccc3n2)c1	14.2%	51.1% (active)	41.3%	-2.05%
Nc1nc2ccccc2n1/N=C/c1ccc([N+](=O)[O-])s1	-0.84%	61.2% (active)	65.1% (active)	-3.2%
CCC(C)Nc1nc(-c2cccc(OC)c2O)nc2ccccc12 (stereo not drawn)	30.8% (active)	52.4% (active)	46.3% (active)	-7%
O=C1/C(=C\c2ccc(Cl)c(Cl)c2)CN(C(=O)CCN2CCOCC2)C/C1=C/c1ccc(Cl)c(Cl)c1	67.9% (active)	93.2% (active)	92.9% (active)	79% (active)
COCCn1c(SCC(=O)Nc2ccc(C(C)=O)cc2)nnc1-c1ccco1	14.8%	43.4% (active)	37.4%	-1.99%
COc1ccc(NC(=O)CS(=O)(=O)c2ccc(C)cc2)c(OC)c1	17%	53.1% (active)	56% (active)	-1.68%
Cc1cc(C)c2c(C)c(C(=O)NCc3ccncc3)oc2c1	9.09%	46.3% (active)	38.3%	7.5%
Cc1ccc(Cn2nc(C)c(NC(=O)c3noc4c3CCCCC4)c2C)cc1	14.1%	53.6% (active)	50.7% (active)	-1.13%

SMILES	inhibition [1]	inhibition [2]	inhibition [3]	inhibition [4]
COc1cc2c3c(cccc3c1)C(=O)N(CCN1CCCC1)C2=O	12.7%	72.8% (active)	49.7% (active)	70.9% (active)
Cc1c(NC(=S)NC(=O)c2ccc(Cl)cc2)c(=O)n(-c2ccccc2)n1C	11.3%	51.5% (active)	33.4%	-1.07%
CCCCOc1ccc(Br)cc1CSC(=N)N	16.4%	103% (active)	62.3% (active)	83.2% (active)
Cn1nc(C(C)(C)C)cc1C(=O)NCc1ccc2c(c1)OCO2	14.8%	59.8% (active)	58.3% (active)	50.6% (active)
O=C(NCc1cccnc1)c1ccc(NC(=O)c2ccc(Br)cc2)cc1	70.9% (active)	75.9% (active)	91.9% (active)	18.5%
COc1ccc(NC(=O)CN2C(=O)NC3(CCCc4ccccc43)C2=O)c(OC)c1 (stereo not drawn)	12.3%	50.9% (active)	42%	-6.1%
CC1(C)Cc2ccccc2-c2nnnn21	3.18%	14.1%	2.39%	-5.72%
CC(=O)N1CCN(c2ccc(NC(=O)c3cccc([N+](=O)[O-])c3)cc2)CC1	-1.56%	53.6% (active)	49.6% (active)	-19.9%
O=C(COC(=O)c1ccc(=O)n(Cc2ccccc2)n1)Nc1ccc2c(c1)OCCO2	11.8%	51.1% (active)	43.7% (active)	-13.9%
O=C(CSc1nncc(=O)[nH]1)Nc1cccc([N+](=O)[O-])c1	11.7%	57.3% (active)	53.2% (active)	8.83%
COc1ccc(NC(=O)Cn2nnc(C(=O)Nc3ccccc3C)c2N)cc1	5.36%	41.4% (active)	37.6%	9.36%
CCCc1nc2cc(C)c(Br)c(C)n2c1Cc1ccc(OC)cc1C	15.2%	48.3% (active)	45.3% (active)	5.35%
CCOc1ccc(NC(=O)Cn2cc(C(=O)C3CC3)c3ccccc32)cc1	5.9%	44.1% (active)	37.5%	-14.7%
CCc1ccccc1NC(=O)CSc1nnc([C@@H](NC(=O)OC(C)(C)C)C(C)CC)o1 (stereo partly drawn)	-3.97%	39.5%	30.1%	4.95%
Cc1cccc(NC(=O)COC(=O)Cc2cccs2)c1C	0.39%	53.8% (active)	46.9% (active)	14.1%
Cc1ccc(NC(=O)CNNC(=O)c2cccc([N+](=O)[O-])c2)cc1[N+](=O)[O-]	2.1%	34.6%	31.3%	-5.02%
CCCCCCCCN1C(=O)[C@H](CC(=O)NCC23CC4CC(CC(C4)C2)C3)C[C@@]2(C(=O)OCC)CCCC=C12	22.3%	24.8%	17.4%	14.6%
Cc1ccnc2nc(C(=O)OCC(=O)Nc3ccc([N+](=O)[O-])cc3Br)nn12	9.71%	38.9%	32.1%	-0.95%
CC(=O)N1CCc2c(sc(NC(=O)CCS(=O)(=O)c3ccc(C)cc3)c2C#N)C1	11.7%	52.5% (active)	43.6% (active)	-1.4%
O=C(CCl)N1CCN(C(=O)C2COc3ccccc3O2)CC1 (stereo not drawn)	18.7%	57.3% (active)	57.3% (active)	-13.5%
CCOc1ccc(NC(=O)CSc2nncc(=O)[nH]2)cc1	8.36%	63% (active)	57.7% (active)	-11.2%
Nc1nc(-c2ccccc2)c(CCCOc2ccc(NC(=O)CBr)cc2)c(=O)[nH]1	15.7%	61.6% (active)	48.9% (active)	-15.6%
CCN1C(=O)c2cccc3c(NC(=O)c4ccc(S(=O)(=O)N(C)C)cc4)ccc1c23	39% (active)	47.9% (active)	46.2% (active)	-41.4%
COc1cc(/C=N/n2nnnc2N)ccc1OCc1c(C)no[n+]1[O-]	9.05%	54.4% (active)	42.6%	10.5%
O=[N+]([O-])c1cnccc1Nc1ccc(F)cc1	13.2%	66.8% (active)	55.2% (active)	9.14%
CC(=O)Nc1cc(-c2cccc(NS(C)(=O)=O)c2)cn2c(-c3ccccc3)cnc12	28% (active)	40.4%	34.3%	-8.63%
